Data as given in PubChem BioAssay (NCI).
Compounds without any hit were thinned out: in the full panel of roughly 83,000, 20% have a hit.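 96-well plates, one dose, 48 hours. Percent growth reported; active if below 10.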 The source made the active and inactive calls.

Experiments:
Assay in all cases: NCI-60 one-dose screen, 48 h (100 = growth as untreated, 0 = no growth, -100 = all killed)
Conditions in all cases: 10 µM unless noted
[1] = system: HCT-15 colon
[2] = system: HT29 colon
[3] = system: SNB-75 CNS
[4] = system: SNB-19 CNS
[5] = system: U251 CNS
[6] = system: PC-3 prostate
[7] = system: SK-MEL-5 melanoma
[8] = system: UACC-62 melanoma
[9] = system: LOX IMVI melanoma
[10] = system: SK-MEL-28 melanoma

Measured: growth

CCN1C(=O)N(CC)C2Nn3c(s/c(=C4\C(=O)N(C5CCCC5)c5ccccc54)c3=O)=NC21 (stereo not given)
active: [3] 8.34%
inactive: [1] 51.2% | [2] 21.3% | [4] 79.2% | [5] 58.9% | [6] 46.5% | [7] 34.8% | [8] 61.9% | [9] 64.5% | [10] 73.4%

CNC(=O)Cc1nc(-c2cccc(NS(=O)(=O)c3c(F)cccc3F)c2F)c(-c2ccnc(Nc3ccccc3)n2)s1
inactive: [1] 72.1% | [3] 58.2% | [4] 75.4% | [5] 86.6% | [6] 81.8% | [7] 63.2% | [10] 15.2%
active: [2] 6.8% | [8] 5.51% | [9] 9.18%

CC/C=C\C[C@H](O)C/C=C1/C(=O)C(Cl)=C[C@@H]1C/C=C\CCCC(=O)O
inactive: [1] 16.2% | [2] 18.7% | [3] 71.7% | [4] 74.7% | [5] 17.5% | [6] 43.7% | [7] 69.1% | [10] 43.7%
active: [8] 1.46% | [9] 4.09%

C=CCn1c(C)nc2ccc(Nc3nc(Nc4ccc(F)cc4)nc4ccccc34)cc21
inactive: [1] 34.5% | [2] 18.7% | [3] 54.6% | [4] 96.5% | [5] 59.6% | [6] 42.1% | [7] 33.3% | [8] 63.2% | [9] 45.3% | [10] 72%

NCCSC(c1ccccc1)(c1ccccc1)c1ccccc1
active: [2] 0.695%
inactive: [1] 24.9% | [3] 12.5% | [4] 53.3% | [5] 14.1% | [6] 19.4% | [7] 11.9% | [8] 29.5% | [9] 25.9% | [10] 43%

Cc1ccc(S(=O)(=O)NCCCNc2nccc(-c3c(-c4ccccc4)nc4sccn34)n2)cc1
inactive: [1] 47% | [2] 18.5% | [3] 48.4% | [4] 75.4% | [5] 63.1% | [6] 30.9% | [7] 45% | [8] 36.5% | [9] 32.6% | [10] 78.5%

O=C(N/N=C/c1c(Cl)cccc1Cl)c1ccccc1Nc1ccnc(C(F)(F)F)c1
inactive: [1] 64.8% | [2] 90.9% | [3] 62.8% | [4] 68.3% | [5] 67.7% | [6] 51% | [7] 41.2% | [8] 55.6% | [9] 62.3% | [10] 84.2%

O=C(Nc1ccc(Br)c(Cl)c1)c1cc(F)ccc1O
inactive: [4] 19.4% | [5] 12.3%
active: [1] 7.56% | [2] 0.733% | [3] 8.82% | [6] 5.07% | [7] -90.3% | [8] -3.96% | [9] -61.4% | [10] -7.64%

CCN(CC)P(=O)(N(CC)CC)N(CCCSC/C=C(\C)CC/C=C(\C)CCC=C(C)C)CCCN1CCN(C)CC1
inactive: [1] 93.2% | [2] 98.9% | [3] 93% | [4] 92.8% | [5] 101% | [6] 95.5% | [7] 100% | [8] 94.2% | [9] 81.3% | [10] 107%

Cc1ccc(Cn2c(-c3cccs3)nc3ccccc32)cc1
inactive: [1] 81.7% | [2] 92.7% | [3] 62.2% | [4] 95.1% | [5] 85.5% | [6] 72.2% | [7] 82.4% | [8] 85.4% | [9] 82.5% | [10] 111%

C[C@]12CC[C@@H]3c4cc(O)c(O)cc4CC[C@H]3[C@@H]1CC[C@@H]2O
inactive: [1] 30% | [2] 96.4% | [4] 66.1% | [5] 35.8% | [6] 58.6% | [7] 26.5% | [8] 33.8% | [9] 40% | [10] 39.6%
active: [3] -14.5%

Clc1nc2ccccc2nc1CI
inactive: [1] 74.9% | [2] 117% | [3] 89.2% | [4] 103% | [5] 113% | [6] 89.6% | [7] 83% | [8] 100% | [10] 103%
active: [9] 8.23%

O=C1CCCCC=C1C[N+](=O)[O-]
inactive: [1] 75.2% | [2] 83.3% | [3] 105% | [4] 97.5% | [5] 88.4% | [6] 85.5% | [7] 71.9% | [8] 91.8% | [9] 81.1% | [10] 89.2%

NC(=O)NNC(=O)c1ccccc1
inactive: [1] 97.6% | [2] 113% | [3] 85.9% | [4] 111% | [5] 97.7% | [6] 96.5% | [7] 104% | [8] 104% | [9] 96.5% | [10] 117%

COc1ccc(S(=O)(=O)NCCNc2nccc(-c3c(-c4ccccc4)nc4sccn34)n2)cc1
inactive: [1] 19.4% | [2] 25.4% | [3] 21.8% | [4] 39.3% | [5] 32.7% | [6] 23.1% | [8] 24.8% | [9] 18.8% | [10] 31.3%
active: [7] -80%

COc1cccc(-c2nc3sccn3c2-c2ccnc(NCCCNS(=O)(=O)c3ccccc3)n2)c1
inactive: [1] 29.7% | [2] 29.4% | [3] 92.6% | [4] 95.5% | [5] 71% | [6] 61.6% | [8] 14.2% | [9] 28.9% | [10] 43.4%
active: [7] 9.71%

COc1cc(NC(=O)CCl)ccc(=O)c1
inactive: [1] 28.6% | [2] 70.1% | [3] 72% | [4] 93% | [5] 31.9% | [6] 74.6% | [7] 75% | [8] 57.2% | [9] 49.1% | [10] 85.4%

COc1ccc(-n2cnc3c(sc4ncc(Cl)cc43)c2=O)cc1
inactive: [1] 101% | [2] 79.3% | [3] 90.3% | [4] 108% | [5] 74.7% | [6] 83.1% | [7] 99.1% | [8] 109% | [9] 58% | [10] 102%

COc1cc(C(=O)OCCCCCCCCCCC[P+](c2ccccc2)(c2ccccc2)c2ccccc2)ccc1O
active: [1] 0.0119% | [2] 1.83% | [3] -75.7% | [4] -54.9% | [5] -89.8% | [6] -22.3% | [7] -98.1% | [8] -16% | [9] -97.7% | [10] -66.1%

c1cc(-c2ccc3c(c2)OCO3)n2nccc2n1
inactive: [1] 97.2% | [2] 103% | [3] 84.5% | [4] 101% | [5] 95.8% | [6] 93.9% | [7] 98.2% | [8] 113% | [9] 102% | [10] 105%

CCCCNc1nnc(-c2cc(-c3cc4ccccc4o3)nn2-c2ccccc2)o1
inactive: [1] 95.3% | [2] 93.6% | [3] 102% | [4] 91.2% | [5] 82.1% | [6] 83.6% | [7] 71.9% | [8] 76.7% | [9] 82.3% | [10] 108%

O=S(=O)(NCCCNc1cc(-c2cn(-c3ccccc3)nc2-c2cccc(O)c2)ccn1)c1cccc(F)c1
active: [1] 9.95% | [2] 8.11%
inactive: [3] 49.5% | [4] 81.6% | [5] 40.1% | [6] 15.5% | [7] 20% | [8] 50.5% | [9] 13.7% | [10] 44.3%

COc1ccc(-c2cn[nH]c2-c2cc(OC)c3c(c2)OCO3)cc1
active: [2] 5.01% | [3] -12.9% | [5] 9.27%
inactive: [1] 18.6% | [4] 41.7% | [6] 11.1% | [7] 32% | [8] 15.8% | [9] 22.8% | [10] 39.4%

Cc1ccc(Cn2c(-c3nonc3N)nc3ccccc32)cc1
inactive: [1] 50.5% | [2] 46.3% | [3] 57.4% | [4] 91% | [5] 77.5% | [6] 72.2% | [7] 76.2% | [8] 77.7% | [9] 71.7% | [10] 90%

CCc1cccc(C)c1NC(=O)c1sc2nc3c(cc2c1N)C(=O)CCC3
inactive: [1] 32.8% | [4] 67.9% | [6] 23.3% | [7] 17% | [8] 46.5% | [9] 37.9% | [10] 42.9%
active: [2] 6.1% | [3] -2.83% | [5] 2.81%

CCN1C(=S)N(CC)C2Nn3c(s/c(=C4\C(=O)N(C)c5ccccc54)c3=O)=NC21 (stereo not given)
active: [3] -1.67%
inactive: [1] 35.5% | [2] 14.9% | [4] 70.6% | [5] 51.4% | [6] 38.6% | [7] 19.6% | [8] 48.4% | [9] 49.2% | [10] 59.6%

CCCCCCCCCCCCNC(=S)N/N=C/c1ccc(Cl)c(Cl)c1
inactive: [1] 87.2% | [2] 82.2% | [3] 96.8% | [4] 114% | [5] 108% | [6] 107% | [7] 99% | [8] 95.5% | [9] 120% | [10] 104%
